According to PubChem BioAssay (NCI):
Compounds without any hit were thinned out: in the full panel of roughly 83,000, 20% have a hit.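 Compound tested at a single concentration for 48 hours in 96-well plates; a percent growth value below 10 was scored as active.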 Unmarked numbers belong to inactive results. Active and inactive are the calls of the source.

tested on: T-47D breast; test: NCI-60 one-dose screen, 48 h (100 = growth as untreated, 0 = no growth, -100 = all killed); conditions: 10 µM unless noted
Protocol: Growth inhibition of the T-47D human tumor cell line is measured as a screen for anti-cancer activity. Cells are grown in 96 well plates and exposed to the test compound for 48 hours. Compounds are tested at a single concentration, which is 10^-5 M for most compounds. The reported endpoint is percent growth (GI% or GIPRCNT), where numbers from 0 - 100% represent growth inhibition, and numbers from -100% - 0 represent cell death. For example, a value of 40 represents 60% growth inhibition. A value of 0 means no net growth occurred over the course of the experiment. A value of -40 indicates 40% of cells at the beginning of the experiment died by the end of the experiment. A value of -100 means all cells are dead at the end of the experiment.
NCI-60 Human Tumor Cell Lines Screen was performed using the standard one-dose NCI protocol, which is described in more detail at https://dtp.cancer.gov/discovery_development/nci-60/default.htm.
Compounds with GIPRCNT values below 10 were considered active. Activity score was based on GIPRCNT using the following formula: […]
Score is 0 for GIPRCNT values of 100 or above, 50 for GIPRCNT values of 0, and 100 for GIPRCNT values of -100.

| SMILES | growth |
| --- | --- |
| COc1cc(C(C)n2cc(-c3ccccc3)nn2)ccc1OC1CCCCC1 (stereo not given) | 58.8% |
| Cc1cccc2c(=O)c3c(sc12)c(NCCN)nc1ccccc13 | -50.2% (active) |
| CNC(=O)c1cc(Oc2ccc(CC(=O)Nc3cc(C(C)(C)C)cn3C)cc2)ccn1 | 48.9% |
| CN(O)c1nc(N(C)O)nc(N2CCOCC2)n1 | 40.9% |
| CC(=O)c1ccc(Cc2ccc(C(C)=O)s2)s1 | 96.7% |
| O=C(Nc1ccc(N2CCNCC2)cc1)c1[nH]ncc1Nc1cc(Oc2ccccc2)ncn1 | 40% |
| O=C(Nc1ccc(-c2nc3ccc(NC(=O)c4ccc(Cl)cc4)cc3[nH]2)cc1)c1ccc(Cl)cc1 | -1.92% (active) |
| C1CCN(c2nc(N3CCCCC3)nc(N3CCOCC3)n2)CC1 | 86.2% |
| N#C/C(=C1\SC(=O)CN1c1ccccc1)c1nc2ccccc2s1 | 73.6% |
| Cc1cc(Br)c(N)c(Br)c1 | 92.5% |
| COc1ccc(-c2nsc3c2NC(=O)CC3c2cccc(OC)c2)cc1 (stereo not given) | 35.2% |
| COC(=O)c1c2c(c(C)[n+]([O-])c1C)C(=O)C=C(NCc1ccccc1)C2=O | -34.4% (active) |
| COc1cc(C2C3=C(COC3=O)N(CCO)c3cc4c(cc32)CCC4)cc(OC)c1O (stereo not given) | 46.4% |
| Cn1c(/C=C(\C#N)c2ccccc2)nc2c(N3CCOCC3)nc(Cl)nc21 | -37.8% (active) |
| Cc1ccc2c(n1)C(=O)C(Oc1ccc(Br)cc1)=CC2=O | 59.2% |
| Nc1nc(-c2cnccn2)nn1-c1nc2ccccc2s1 | 96.9% |
| O=C(Nc1ccc(N2CCNCC2)cn1)c1[nH]ncc1Nc1ncnc2sc3c(c12)CCC3 | 43.8% |
| CN(CCc1ccccc1)C(=S)N(C(=O)c1ccc([N+](=O)[O-])cc1)c1ccc(Cl)cc1 | 68% |
| Cc1ccc(NC2=CC(=O)C(=O)c3ccccc32)c(C)c1 | 22.9% |
| CCOC(=O)C1=C(C)c2ccc(OC)c(OC)c2C1 | 78% |

| SMILES | growth |
| --- | --- |
| COc1cc2nc(-c3cccc4cccnc34)nc(NC3CCN(Cc4ccccc4)CC3)c2cc1OC | -64.4% (active) |
| O=C(Nc1ccc(I)cc1F)c1cc(F)ccc1O | -12.4% (active) |
| Cc1cccc(NC(=O)c2sc3nc4c(cc3c2N)CCCC4)c1C | 36.3% |
| NC(CCc1nc2ccccc2c(=O)[nH]1)C(=O)O (stereo not given) | 108% |
| COc1cc(C(C)n2cc(-c3ccccc3)nn2)ccc1OC1CCCC1 (stereo not given) | 51.5% |
| O=c1c2cc(F)cc(Cl)c2sc2c(Cl)nc3ccccc3c12 | 91.8% |
| O=C1/C(=C/c2ccc(O)cc2)COc2ccc(O)c(O)c21 | 11.8% |
| COC(=O)/C(CCC=C(C)C)=C1\[C@@H](OC(C)=O)C[C@@]2(C)[C@H]1C[C@@H](O)[C@H]1[C@@]3(C)CC[C@H](NCc4ccccc4)[C@@H](C)[C@@H]3CC[C@@]12C | 62.3% |
| Cc1ccc(C2CC(c3ccc(Nc4nc(NCCO)nc(Nc5ccc(Cl)cc5)n4)cc3)=NN2c2cc(Cl)cc(Cl)c2)cc1 (stereo not given) | 94.5% |
| Cc1ccc2cc3c(N)c4c(C)ccc(C)c4nc3nc2c1 | 6.15% (active) |
| COc1cc(/C=C/C(=O)c2ccc(Nc3nc(NCCO)nc(N4CCOCC4)n3)cc2)cc(OC)c1OC | 32.1% |
| CC1=C(C(=O)OCC2CCN(C(=O)OC(C)(C)C)CC2)[C@H](c2cccc(Br)c2)C2=C(CC(C)(C)CC2=O)N1 | 22% |
| O=NN(C(=O)NC1CCC(C(=O)O)CC1)C1CCC(C(=O)O)CC1 (stereo not given) | 103% |
| COC(=O)c1c2c(c(C)[n+]([O-])c1C)C(=O)C(NCc1ccc(Br)cc1)=CC2=O | 20.5% |
| COc1cc(CNC(=O)c2ccsc2Nc2ccnc(C(F)(F)F)c2)ccc1O | 98.7% |
| COc1cccc2c1C=C1CCCCC3=Cc4c(OC)cccc4OC13O2 | 40.3% |
| O=S1(=O)N(Cc2ccccc2)[C@@H](Cc2ccccc2)[C@H](O)[C@H](O)[C@H](Cc2ccccc2)N1Cc1ccccc1 | 7.87% (active) |
| COc1ccc(N)c(-c2cc3c(c4c2[nH]c2ccc(OC)cc24)CCCC3)c1 | 62.7% |
| C[n+]1c2ccccc2nc2ccc(NCCO)cc21 | 91.9% |
| Fc1cccc(COc2ccc(Nc3ncnc4onc(-c5ccccc5)c34)cc2)c1 | 45.4% |
